IL-1B inflam inh: qHTS for Inhibitors of Inflammasome Signaling: IL-1-beta AlphaLISA Primary Screen. THP-1 LPS/ATP IL-1B secretion, AlphaLISA, 16 h; stronger effect = lower value. activity change, % at 57.5 µM. 360,000 compounds, 4.7% hits; in the data active = activity change below about -50%; inconclusive = mostly about -30% to -49%; note: % is set by controls: 0 for no effect and ±100 for the full control effect
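THP-1 cells pretreated 1 hr with compounds (up to 57.5 uM final), then stimulated with LPS (250 ng/mL final) plus ATP (1.25 mM final); secreted IL-1B measured by AlphaLISA after 16 hr, decreased signal indicating inhibition.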
DT40 TDP1 no CPT: qHTS for Inhibitors of human tyrosyl-DNA phosphodiesterase 1 (TDP1): qHTS in cells in absence of CPT. DT40 Tdp1-/- hTDP1 cells, no CPT, ATP luminescence, 48 h. Potency, µM (doses to about 46.2 µM), for the others: at the top dose activity change, negative = growth inhibition, most hits filed as inhibitors. 420,000 compounds, 15% hits; note: potency is the fitted concentration of half-maximal effect; % is set by controls: 0 for no effect and ±100 for the full control effect; nearly all actives have a fitted effect of over 55% in size
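Camptothecin absent (DMSO only). Human TDP1-complemented DT40 knockout cells, 400 cells/well, 37 °C for minimum 48 hr; ATP measured via CellTiter-Glo, 30 min dark incubation, luminescence.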
TDP1 cell CPT: qHTS for Inhibitors of human tyrosyl-DNA phosphodiesterase 1 (TDP1): qHTS in cells in presence of CPT; chicken DT40 Tdp1-/-;hTDP1 cells + 20 nM CPT, ATP luminescence, 48 h; AID 686979, 2013; 420,000 compounds, 12% hits; Potency, µM (titrated, usually from 46.2 µM), inactives show top-dose activity change, negative = growth inhibition, most hits filed as inhibitors; note: potency is the fitted concentration of half-maximal effect; % is set by controls: 0 for no effect and ±100 for the full control effect; nearly all actives have a fitted effect of over 55% in size
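Chicken DT40 Tdp1-/- cells complemented with human TDP1, 400 cells/well, exposed to compounds plus 20 nM camptothecin for at least 48 h at 37 C; viability read as ATP content by CellTiter-Glo luminescence.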
MCF10A rerep: A quantitative high throughput screen for small molecules that induce DNA re-replication in MCF 10a normal breast cells | MCF 10A DNA re-replication, Hoechst nuclear intensity, 48 h | Potency, µM (series often up to 46.1 µM), inactives show top-dose activity, positive = re-replication, usual class: activators | 350,000 compounds, 2.9% hits; note: potency is the fitted concentration of half-maximal effect; % of control where 0% means no effect; nearly all actives have a fitted effect of over 50% in size
BCR signal inh: qHTS Assay to Find Inhibitors of Chronic Active B-Cell Receptor Signaling | AID 493014, 2011 | Potency, µM (highest dose often 46.1 µM), for the others: at the highest dose activity change, negative = inhibition, hits mostly inhibitors | 340,000 compounds, 0.05% hits | ABC-DLBCL IkBa-CBG/CBR reporter, luminescence ratio, 4 h; active = well fitted inhibition curve with a large enough effect in the signal ratio, with a control signal flat, not every such curve was filed as active; inconclusive = small, poorly fitted or top-dose-only effect, or effect the other way, or a change in a side signal; the % refers to the signal ratio;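 note: potency is the fitted concentration of half-maximal effect; plate controls were basal doxycycline-induced cells for no effect and cells given 10 µM MG132 for full effect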
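TMD8 ABC-DLBCL cells carrying doxycycline-inducible green luciferase fused to IkappaBalpha plus unfused red luciferase were exposed to compounds (up to 46 uM) for 4 hrs at 37C. Activity came from the overlap-corrected green/red luminescence ratio.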
SW480 rereplic: A quantitative high throughput screen for small molecules that induce DNA re-replication in SW480 colon adenocarcinoma cells; SW480 DNA re-replication, Hoechst DNA content imaging, 48 h; Potency, µM (highest dose often 46.1 µM), without a hit: at the highest dose re-replication activation, most hits filed as activators; 340,000 compounds, 1.8% hits; AID 624297, 2012; note: potency is the fitted concentration of half-maximal effect; % of control where 0% means no effect; nearly all actives have a fitted effect of over 55% in size
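SW480 cells exposed to compounds for 48 hr at 37 C, 5% CO2, then Hoechst-stained 40 min. Nuclear DNA content imaged by fluorescence scanning (405 nm excitation, 500-530 nm emission); re-replication scored as increased high-intensity nuclei.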
* marks the source's active call; other numbers are inactive results; [ ] = another dose, or the depositor's remark. Rows were chosen to be rich in hits. Some 19% of all compounds tested hit in one or more screens of this group. Unless noted, calls come from the whole dose curve; as a rule, active = well fitted curve in the direction sought with a large enough effect; inconclusive = small, poorly fitted or top-dose-only effect, or another doubt; inactive = no such curve, though single readings can be large; an effect the other way counts as inactive or inconclusive.

For OC[C@H]1NC[C@H](O)[C@@H](O)[C@H]1O the results were DT40 TDP1 no CPT -3.6% and TDP1 cell CPT -4.8%.
COc1cc(CNc2ncnc3c2ncn3[C@H]2CN(Cc3ccc(-c4ccccc4)cc3)C[C@@H](CO)O2)cc(OC)c1OC was read as IL-1B inflam inh 0.0, DT40 TDP1 no CPT 11.6µM* and TDP1 cell CPT 8.2µM*.
`O=C1NC2c3c(I)sc(I)c3C(=O)C2O1` (configuration not stated) gave IL-1B inflam inh -56.0*, DT40 TDP1 no CPT 7.31µM*, TDP1 cell CPT 6.51µM*, MCF10A rerep 13µM* and SW480 rereplic 16.4µM*.
Cc1cc(C)c2cc(CN(Cc3ccc4c(c3)OCO4)Cc3nnnn3Cc3ccco3)c(=O)[nH]c2c1 was read as IL-1B inflam inh -61.8*, DT40 TDP1 no CPT inconclusive, TDP1 cell CPT inconclusive, MCF10A rerep inconclusive, BCR signal inh inconclusive and SW480 rereplic 19.4%.
Screening Cc1onc(-c2ccccc2)c1C(=O)N/N=C(\N)COc1ccc(Cl)cc1 returned IL-1B inflam inh 6.5, DT40 TDP1 no CPT inconclusive, TDP1 cell CPT 16.4µM*, MCF10A rerep 14.8%, BCR signal inh -1.1% and SW480 rereplic 12.4%.
CCN(CCNC(=O)C1CCCN(c2ncnc3c2nc2n3CCCCC2)C1)Cc1ccccc1 (configuration not stated) was read as IL-1B inflam inh -1.1, DT40 TDP1 no CPT 25.9µM*, TDP1 cell CPT inconclusive, MCF10A rerep -5.5%, BCR signal inh 1.0% and SW480 rereplic -7.4%.
For COc1ccc2nc(NC(=O)C3CCN(S(=O)(=O)c4cnc[nH]4)CC3)sc2c1 the results were IL-1B inflam inh -22.8, DT40 TDP1 no CPT -16.0%, TDP1 cell CPT -29.2%, MCF10A rerep -0.1%, BCR signal inh 0.5% and SW480 rereplic -4.2%.
Screening N=C(SC1CC(=O)N(c2ccc(F)cc2)C1=O)N1N=C(c2ccccc2)CC1c1ccccc1 (configuration not stated) returned IL-1B inflam inh 16.2, DT40 TDP1 no CPT inconclusive, TDP1 cell CPT 16.4µM*, MCF10A rerep -7.2%, BCR signal inh -3.7% and SW480 rereplic -0.1%.
CC(=O)c1cccc(NC(=O)CN2C(=O)c3ccccc3Sc3ncccc32)c1 was read as DT40 TDP1 no CPT 8.2µM* and TDP1 cell CPT 16.4µM*.
`C/C(COc1ccccc1)=N\NC(=O)c1nnn(-c2nonc2N)c1CSc1ccc(C)cc1` gave IL-1B inflam inh -29.5, DT40 TDP1 no CPT -15.0% and TDP1 cell CPT -8.2%.
`CCOC(=O)c1c(C)[nH]c(C(=O)OCC(=O)N2c3ccccc3CC2C)c1C` (configuration not stated) gave IL-1B inflam inh inconclusive, DT40 TDP1 no CPT 18.4µM*, TDP1 cell CPT inconclusive, MCF10A rerep 12.8%, BCR signal inh inconclusive and SW480 rereplic 2.7%.
Nc1ccn([C@@H]2O[C@H](CNCc3cnc(N4CCOCC4)s3)[C@@H](O)[C@H]2O)c(=O)n1 was read as IL-1B inflam inh 22.6, DT40 TDP1 no CPT inconclusive and TDP1 cell CPT 0.5%.
Nc1cc(=O)[nH]c(SCC(=O)N2CCCc3ccccc32)n1 was read as IL-1B inflam inh 14.2, DT40 TDP1 no CPT 6.9%, TDP1 cell CPT -14.6%, MCF10A rerep 19.7%, BCR signal inh -6.1% and SW480 rereplic -4.2%.
COc1cc(OC)c(NC(=O)c2nn(-c3ccc(C)cc3)c(=O)c3c2c2ccccc2n3C)cc1Cl was read as DT40 TDP1 no CPT -0.7% and TDP1 cell CPT 8.3%.
COc1ccc(CNC(=O)CCc2c(C)c3ccc(OC)c(C)c3oc2=O)cc1OC was read as DT40 TDP1 no CPT -22.9% and TDP1 cell CPT -27.4%.
`COc1ccc(-n2c(SCc3nc(-c4ccc(C)cc4)no3)nnc2-c2ccncc2)cc1` gave DT40 TDP1 no CPT -40.5% and TDP1 cell CPT -18.9%.
For CCOC(=O)[C@H]1[C@H]2COc3ccc(Cl)cc3[C@@H]2N2C(=O)c3cc(F)ccc3NC(=O)[C@@]12C the results were IL-1B inflam inh 0.0, DT40 TDP1 no CPT inconclusive, TDP1 cell CPT inconclusive, MCF10A rerep 2.0%, BCR signal inh 10.2% and SW480 rereplic inconclusive.
Screening CC(C)C1COc2cc3oc(=O)ccc3cc2O1 (configuration not stated) returned DT40 TDP1 no CPT -10.0% and TDP1 cell CPT -8.1%.
O=c1c(NCCc2ccccc2)c(-c2ccccc2)c1=O was read as IL-1B inflam inh 19.5, DT40 TDP1 no CPT -29.5%, TDP1 cell CPT 1.3%, MCF10A rerep -2.6%, BCR signal inh 1.8% and SW480 rereplic 16.0%.
For Cc1cc(C)cc(NC(=S)NCc2ccc3[nH]c4c(c3c2)CCCC4)c1 the results were IL-1B inflam inh inconclusive, DT40 TDP1 no CPT 16.4µM*, TDP1 cell CPT inconclusive, MCF10A rerep inconclusive, BCR signal inh -23.7% and SW480 rereplic inconclusive.
`CCn1nc(C)c(NC(=O)CCCSc2nc(-c3ccco3)cc(C(F)(F)F)n2)c1C` gave IL-1B inflam inh -21.7, DT40 TDP1 no CPT 14.6µM*, TDP1 cell CPT 18.4µM*, MCF10A rerep 27.7%, BCR signal inh -3.3% and SW480 rereplic -7.5%[9.22 µM].
`CCOc1ccc(CNC(=O)c2cccc(NC(=O)N3CCSc4ncccc43)c2)cc1OC` gave DT40 TDP1 no CPT 16.4µM* and TDP1 cell CPT 16.4µM*.
CC1=CC2=NC(=O)C(c3ccccc3)C(=O)N2C=C1 (configuration not stated) was read as IL-1B inflam inh 31.3, DT40 TDP1 no CPT -8.6%, TDP1 cell CPT -0.6%, MCF10A rerep -2.5% and SW480 rereplic 2.4%.
`Cc1cccc(CCN(C(=O)c2snc(C(N)=O)c2N)C(C(=O)NCC2CCCO2)c2ccc(F)cc2)c1` (configuration not stated) gave IL-1B inflam inh -51.6*, DT40 TDP1 no CPT inconclusive, TDP1 cell CPT inconclusive, MCF10A rerep inconclusive, BCR signal inh -5.8% and SW480 rereplic inconclusive.

Compound activity: PubChem, National Center for Advancing Translational Sciences (NCATS)
